# BAZ2B block: BAZ2B (human) inhibition. Q9UIF8. AlphaScreen BAZ2B-H3K14Ac peptide displacement. AID 504333. 360,000 tested, 4.4% active. Potency, µM (top dose mostly 114 µM), for the others: top-dose activity change, negative = inhibition, most hits filed as inhibitors; also: potency is read from the fitted curve at half-maximal effect; % is scaled to controls: 0 for no effect and ±100 for the full control effect; nearly all actives have a fitted effect of over 60% in size
#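 Protein-peptide AlphaScreen: BAZ2B 50 nM, b-H3K14Ac 50 nM, 1x PBS pH 7.4 + 0.01% Tween-20. Preincubation 30 min RT; cpd 30 min RT (top 110 uM); beads 20 min RT, light-protected.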
# CtBP-E1A blk: inhibitors of CtBP/E1A interaction; activity change, % (test concentration not listed); AlphaScreen GST-E1A/His-CtBP binding, 1536-well; hits give low values; 340,000 tested, 0.49% active; in the data active = activity change below about -65%; inconclusive = mostly about -30% to -63%; also: % is scaled to controls: 0 for no effect and ±100 for the full control effect
#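 GST-E1A and His-tagged CtBP (125 nM each as 5X stock) were preincubated with pin-transferred compound for 2 h at 37 °C in the dark, then glutathione donor and nickel acceptor beads were added for 1 h before AlphaScreen reading.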
# Six1-Eya2 blk: blocks human Six1 binding to Eya2; Q15475+O00167; 360,000 tested, 0.56% active; activity change, % (concentration not given with the values); AlphaScreen GST-Six1/His-Eya2 binding, biochemical; hits give low values; AID 651725; in the data active = activity change below about -65%; inconclusive = mostly about -30% to -63%; also: % is scaled to controls: 0 for no effect and ±100 for the full control effect
#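 Six1/Eya2 binding was read as AlphaScreen signal after compounds were pinned into GST-Six1 plus His-tagged Eya2 (5X stock 250/500 nM) in pH 8.0 Tris/NaCl/TCEP buffer, beads added, then incubated 1 h, 37 C, dark.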
# HP1b binding inh: inhibitors of HP1-beta chromodomain binding to methylated histone tails. P83916. AlphaScreen HP1-beta / biotin-H3K9me3 peptide binding. Potency, µM (highest dose often 114 µM), inactives show top-dose activity change, negative = inhibition, actives largely listed as inhibitors. 390,000 tested, 0.56% active. AID 540317; also: potency is read from the fitted curve at half-maximal effect; nearly all actives have a fitted effect of over 70% in size
#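 Compound inhibition of the preformed complex between 50 nM HP1-beta and 50 nM biotinylated H3K9me3 peptide was read by AlphaScreen. Buffer was PBS pH 7.4 with 0.01% Tween-20. Incubations ran 30 min at room temperature, with 10 ug/mL donor/acceptor beads.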
# JMJD2A Tudor: JMJD2A Tudor domain (human) inhibition | O75164 | AlphaScreen JMJD2A-Tudor / H3K4me3 peptide binding | Potency, µM (titrated, usually from 114 µM), for inactives: at the top dose activity change, negative = inhibition, hits mostly inhibitors | 390,000 tested, 4.4% active | AID 504339; also: potency is read from the fitted curve at half-maximal effect; % is scaled to controls: 0 for no effect and ±100 for the full control effect; nearly all actives have a fitted effect of over 50% in size
# Target sequence (O75164 whole entry, looked up, the tested form may be a part): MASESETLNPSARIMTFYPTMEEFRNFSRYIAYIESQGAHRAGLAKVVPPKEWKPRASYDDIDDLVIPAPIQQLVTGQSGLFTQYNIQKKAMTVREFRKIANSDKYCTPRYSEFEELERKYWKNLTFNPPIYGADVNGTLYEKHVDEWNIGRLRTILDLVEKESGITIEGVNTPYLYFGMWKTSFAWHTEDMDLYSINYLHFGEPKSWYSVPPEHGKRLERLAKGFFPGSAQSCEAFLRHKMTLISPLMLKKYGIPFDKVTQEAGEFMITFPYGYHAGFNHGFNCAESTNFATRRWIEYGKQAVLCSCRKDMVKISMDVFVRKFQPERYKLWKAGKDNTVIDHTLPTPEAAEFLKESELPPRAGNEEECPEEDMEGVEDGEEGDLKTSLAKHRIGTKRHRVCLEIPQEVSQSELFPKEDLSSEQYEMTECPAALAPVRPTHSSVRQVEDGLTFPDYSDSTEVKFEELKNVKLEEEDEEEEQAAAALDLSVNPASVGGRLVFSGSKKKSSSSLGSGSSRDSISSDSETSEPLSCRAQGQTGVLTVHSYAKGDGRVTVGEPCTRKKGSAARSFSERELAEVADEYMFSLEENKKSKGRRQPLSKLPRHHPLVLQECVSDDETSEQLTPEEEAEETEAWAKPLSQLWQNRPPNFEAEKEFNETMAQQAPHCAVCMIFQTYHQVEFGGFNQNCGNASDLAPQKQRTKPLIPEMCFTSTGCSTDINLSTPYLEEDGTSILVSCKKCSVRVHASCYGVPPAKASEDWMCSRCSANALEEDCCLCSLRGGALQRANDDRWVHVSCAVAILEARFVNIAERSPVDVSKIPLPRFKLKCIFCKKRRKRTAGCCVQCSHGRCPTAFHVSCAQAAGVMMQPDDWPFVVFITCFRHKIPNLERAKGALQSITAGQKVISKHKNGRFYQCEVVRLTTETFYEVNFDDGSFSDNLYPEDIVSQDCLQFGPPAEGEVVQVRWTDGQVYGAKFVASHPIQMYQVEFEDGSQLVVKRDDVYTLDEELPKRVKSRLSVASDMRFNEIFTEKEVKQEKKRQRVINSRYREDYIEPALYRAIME
# G9a inh: G9a (human) methyltransferase inhibition; Q96KQ7; G9a H3K9 monomethylation, AlphaScreen, 2 h; Potency, µM (highest dose often 102 µM), for inactives: at the highest dose activity, negative = inhibition, most hits filed as inhibitors; 350,000 tested, 8.8% active; AID 504332; also: potency is read from the fitted curve at half-maximal effect; % is scaled to controls: 0 for no effect and ±100 for the full control effect; nearly all actives have a fitted effect of over 75% in size
#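 Signal arises when biotinylated H3K9 peptide, once monomethylated, bridges streptavidin donor and antibody-captured acceptor beads. Enzyme at 20 nM was preincubated 15 min with test compounds; peptide 500 nM and SAM 20 uM then reacted for 2 h.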
# The depositor's hits bear a star; ? = inconclusive; / = no result given; [ ] = another dose, or the depositor's remark. Most compounds without a hit are left out; they make up all but 10% or so of the library. Unless noted, calls follow the shape of the dose curve; as a rule, active = well fitted inhibition curve with a large enough effect; inconclusive = small, poorly fitted or top-dose-only effect; inactive = no such curve, though single readings can be large or run the other way.
SMILES,BAZ2B block,CtBP-E1A blk,Six1-Eya2 blk,HP1b binding inh,JMJD2A Tudor,G9a inh
CCOC(=O)c1c(NC(=O)Cn2nc(C(F)F)cc2C(F)F)sc(C)c1C,2%,8,1,27%,-1%,?
CCNc1sc(C(=O)c2cccs2)c(N)c1-c1nc2ccccc2s1,?,-10,-14,11%,?,10µM*
COCCNC(=O)CN(Cc1ccc2c(c1)OCO2)C(=O)CCC(=O)Nc1nccs1,8%,-1,1,-8%,28µM*,-34%
CCN(CCn1cccn1)Cc1nc(Cc2cccc(F)c2)no1,2%,-9,9,28%,-10%,/
COc1ccc(C2=CC(c3cc(OC)c(OC)c(OC)c3)NC(=S)N2)cc1 (stereo unspecified),-28%,0,-2,-16%,-19%[11.4 µM],6.3µM*
O=C(Nc1cccnc1)Nc1cc(Cl)cc(Cl)c1,17%,0,2,33%,0%,79µM*
CC(=O)Nc1ccc(S(=O)(=O)NNC(=O)c2cccc(Cl)c2)cc1,-9%,0,-1,22%,-24%,5.6µM*
O=C(NCc1cccnc1)C(=O)NCC1OCCN1S(=O)(=O)c1ccc(F)cc1 (stereo unspecified),4%,2,-5,50%,-8%,9%
CCCC(=O)Nc1ccc(NC(=S)NC(=O)c2cccs2)cc1,?,-3,?,39%,-12%,32µM*
COc1ccc(-c2ccc(SCC(=O)Nc3nnc(C)s3)nn2)cc1,-16%,/,0,39%,1%,9%
Cc1ccc(Nc2nnc(-c3ccc4c(c3)OCO4)o2)c(C)c1,-10%,/,-1,-14%,-11%,25µM*
Clc1ccc(OCc2nc(-c3ccc(Br)o3)no2)cc1,4%,26,11,31%,36%,-16%
CC(C)c1ccc2c(c1)C(c1ccc(N3CCOCC3)cc1)=NNC(c1cccs1)=N2,?,-4,-23,-17%,?,45µM*
O=C(/C=C/c1ccc(Br)o1)Nc1nccs1,-15%,/,-9,?,32µM*,45µM*
Cc1ccc(S(=O)(=O)N(C)C[C@@H]2OCc3cn(nn3)CCCC(=O)N([C@H](C)CO)C[C@H]2C)cc1,/,-4,8,/,/,/
CCN(CC(=O)Nc1ccc(OC)cc1)C(=O)c1cc(-c2cccs2)nn1-c1ccccc1,-31%,-2,-15,16%,-14%,?
N[C@H](C(=O)O)c1cc(O)cc(O)c1,/,/,/,/,/,33%[59 µM]
COC(=O)NNC(=O)c1ccccc1OC,-2%,6,1,70%,-1%[11.4 µM],12%[59 µM]
OCn1ncn(-c2ccccc2)c1=S,-12%,5,2,19%,35µM*,?
CCCCCN(C(=O)CCC(=O)OCCOc1ccc(OCC)cc1)c1c(N)n(CCCC)c(=O)[nH]c1=O,-3%,3,-3,-1%,-10%,-4%[2.33 µM]
COc1ccc(-c2cc(C3C4C=CCCC4(C)C(=O)N3Cc3ccccc3)ccc2F)cc1 (stereo unspecified),/,/,/,15%,-21%,/
Cc1ccc(-n2c(=O)c3ccc(C(=O)NCc4ccco4)cc3n(Cc3ccccc3Cl)c2=O)cc1,/,/,/,25%,-10%,1.6µM*
Cc1c(C(=O)N2CCOCC2)sc(NC(=O)CCl)c1C#N,0%,6,0,33%,-4%,6%
COc1ccc(OC)c(N=c2ssnc2Cl)c1,25µM*,-9,-2,?,?,1.1µM*
Cc1cccc(NC(=O)CCNS(=O)(=O)c2ccc3[nH]c(=O)oc3c2)c1,-1%,/,-1,27%,-21%,11%
SMILES,BAZ2B block,CtBP-E1A blk,Six1-Eya2 blk,HP1b binding inh,JMJD2A Tudor,G9a inh
O=C1Oc2ccccc2C(=O)/C1=C/N1CCN(c2ccccc2F)CC1,-16%,11,4,14%,-18%,-14%
CCOC(=O)c1cnc(-n2[nH]c(C)c(Cc3ccccc3)c2=O)[nH]c1=O,2µM*,-92*,-82*,61%,7.9µM*,33%[12.7 µM]
CCN1CCC(O)(/C=C/c2ccc(C(C)C)cc2)C(C(=O)/C=C/c2ccc(C(C)C)cc2)C1 (stereo unspecified),/,-5,2,?,32µM*,/
CCc1nnc(NC(=O)CSc2sc3c(O)cc(=O)[nH]c3c2C#N)s1,20µM*,?,?,40µM*,20µM*,10µM*
COc1ccc(/C=C2\CC/C(=C\c3ccc(OC)c(OC)c3)C2=O)cc1OC,20µM*,-11,7,-22%,?,?
CN(C)c1ccc(CNS(=O)(=O)c2ccc3c(c2)NC(=O)CS3)cc1,?,-21,-11,-4%,?,50µM*
CC1CCCCN1S(=O)(=O)c1cccc2cccnc12 (stereo unspecified),-6%,1,8,21%,-15%,32µM*
Cc1ccc(S(=O)(=O)N(CC(=O)O)Cc2ccco2)cc1,56µM*,3,-4,-10%,89µM*,32µM*
CN(C=[N+](C)C)c1cccc2c1C(=O)c1ccccc1C2=O,18µM*,-68*,-66*,16µM*,45µM*,?
CCN(CCCNC(=O)CCCn1c(=O)[nH]c2ccccc2c1=O)c1cccc(C)c1,?,-7,-15,-12%,-28%[57.1 µM],13µM*
Cc1ccc(C)c(OCC(=O)Nc2nonc2NC(=O)COc2cc(C)ccc2C)c1,?,-9,-8,33%,-23%,16µM*
c1ccc(N2CCN(c3nc(-c4ccccn4)nc4ccccc34)CC2)cc1,1.8µM*,-71*,-67*,?,?,?
CC(=O)c1cc(C#N)c(NCCCN(C)C)nc1C,8%,-4,-5,-6%,-5%,3%
O=C(c1ccc(C(F)(F)F)cc1)N1CCC(c2noc(-c3ccc(S(=O)(=O)N4CCCC4)cc3)n2)CC1,-12%,/,/,33%,-15%,0%[59 µM]
Cc1cccc(N2CCN(C(=O)C3CCN(c4nnc(-n5cccc5)s4)CC3)CC2C)c1 (stereo unspecified),?,-8,-3,-4%,?,50µM*
Cc1ccc(CN(CC(=O)NC2CCCC2)C(=O)CSc2nnc(COc3ccccc3)o2)cc1,47%,0,6,?,-27%,32µM*

# Source: PubChem BioAssay (National Center for Advancing Translational Sciences (NCATS))
